Active and inactive are the calls of the source. How the source made its calls: active means hit-call score of the fitted dose curve at least 0.9, where 1 is the maximum; inactive means score below 0.9.
Test: BSK_LPS_SRB: Viability Assessment in the BioMAP Diversity Plus: LPS Assay (AID 2283079);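 further: measured one day after compound addition; fitted in both directions against DMSO so loss or gain of signal counts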
Settings: primary human HUVEC with PBMC
Procedure: BSK_LPS is a cell-based, multiplexed-readout assay that uses umbilical vein endothelium and peripheral blood mononuclear cells, a human vascular primary cell co-culture, with measurements taken at 24 hours after chemical dosing in a 96-well plate.BSK_LPS_SRB is an assay component measured in the BSK_LPS assay. It measures 0.1% sulforhodamine related to cell death using Sulforhodamine staining technology.Data from the assay component BSK_LPS_SRB was analyzed into 1 assay endpoint. This assay endpoint, BSK_LPS_SRB, was analyzed with bidirectional fitting relative to DMSO as the negative control and baseline of activity. Using a type of viability reporter, gain or loss-of-signal activity can be used to understand changes in the signaling. Furthermore, this assay endpoint can be referred to as a primary readout, because this assay has produced multiple assay endpoints where this one serves a signaling function. To generalize the intended target to other relatable targets, this assay endpoint is annotated to the cell morphology intended target family, where the subfamily is cell conformation.
The levels of cell surface (or secreted, indicated by the prefix "s") biomarker endpoints were measured by ELISA. Overt cytotoxicity to cells in confluent adherent cultures (all systems other than the BT system) was assessed by measuring total protein levels using sulforhodamine B (SRB) staining in parallel cultures at the time of biomarker measurements, indicated as SRB endpoints. For proliferation assays for adherent cell types, individual cell types are cultured at sub-confluence and relative cell numbers quantified by SRB staining at time points optimized for each system (48 h: 3C and CASM3C systems; 72 h: BT and HDF3CGF systems; 96 h: SAg system). SRB was performed by staining cells with 0.1% SRB after fixation with 10% TCA and reading wells at 560 nm.Viability and proliferation of PBMC (T cells) was quantified by Alamar Blue reduction for the SAg and BT systems. For PBMC viability (referred to as PBMC Cytotoxicity within the assay endpoint names), cells were plated (75,000/well in a 96-well plate) and then chemical samples added for 1 h before addition of activators, SEB and TSST-1 (20 ng/mL final concentration each). Cells were incubated for 90 h. Then, Alamar Blue (20 uL/well) (Invitrogen, Cat DAL1100) was added for 6 h, and the plates were read with a fluorescence microplate reader at 546/580 nm (excitation/emission). For PBMC proliferation, cells were plated and activated as above but incubated for only 16 h prior to addition of Alamar Blue. Plates were read after 6 h.

| SMILES | outcome | AC50 |
| --- | --- | --- |
| CC1(C)NC(=O)NC1=O | inactive | – |
| CCCCCCCCCCCCCO | inactive | – |
| CN1CCN(Cc2cc(-c3ccc4[nH]c(=O)oc4c3)co2)[C@@H](c2ccc(F)cc2)C1 | – | 25.9 µM (active) |
| COCCOC[C@H](CC1(C(=O)NC2CCC(C(=O)O)CC2)CCCC1)C(=O)Oc1ccc2c(c1)CCC2 (stereo not given in full) | inactive | – |
| CCc1c(C(=O)NN2CCCCC2)nn(-c2ccc(Cl)cc2Cl)c1-c1ccc(Br)cc1 | – | 9.94 µM (active) |
| CCCCCCCCCCO | inactive | – |
| CCCCCCCCCCCCCCCC | inactive | – |
| Cc1cccc(Nc2cc(Cl)nc(SCC(=O)O)n2)c1C | inactive | – |
| Cc1ccc(C)c(O)c1C | inactive | – |
| NCCO | inactive | – |
| NS(=O)(=O)c1cc2c(cc1Cl)NCNS2(=O)=O | inactive | – |
| CCCCCCOCCO | inactive | – |
| CCCCOC(=O)CCCCCCCCC(=O)OCCCC | inactive | – |
| Cc1c(C(=O)O)c(O)cc2c1C(=O)c1c(O)c([C@@H]3O[C@H](CO)[C@@H](O)[C@H](O)[C@H]3O)c(O)c(O)c1C2=O | inactive | – |
| C[Si]1(C)O[Si](C)(C)O[Si](C)(C)O[Si](C)(C)O1 | inactive | – |
| Nc1ccccc1N | inactive | – |
| CCNc1cccc(C)c1 | inactive | – |
| CC(=O)Oc1ccccc1C(=O)O | inactive | – |
| Cc1nc(C)nc(N2C[C@@H](C)N(c3ccnc([C@@H](C)O)n3)[C@@H](C)C2)n1 | inactive | – |
| CC(C)(C)c1cc(O)c(C(C)(C)C)cc1O | inactive | – |

| SMILES | outcome | AC50 |
| --- | --- | --- |
| O=C(N[C@@H](Cc1ccccc1)[C@@H](O)C(=O)N1C[C@@H](O)[C@@H](O)C1)c1cc2cc(Cl)ccc2[nH]1 | inactive | – |
| COCCOCCOC | inactive | – |
| CCOC(=O)C(C)(C)Oc1ccc(Cl)cc1 | inactive | – |
| Cc1cc(NC(=O)C(=O)O)cc(C)c1Oc1ccc(O)c2c1CCC2 | inactive | – |
| COc1ccc(S(=O)(=O)N2C(=O)[C@@](c3ccccc3OC)(N3C[C@H](O)C[C@H]3C(=O)N(C)C)c3cc(Cl)ccc32)c(OC)c1 | inactive | – |
| O=C(O)Cc1ccccc1Nc1c(Cl)cccc1Cl | inactive | – |
| Oc1ccc2ccccc2c1N=Nc1ccccc1 | inactive | – |
| O=c1c(O)c(-c2ccc(O)c(O)c2)oc2cc(O)cc(O)c12 | – | 32.8 µM (active) |
| Cc1nc(-c2ccc3c(c2)CCN(CCC2CCC(NC(=O)/C=C/c4ccc(F)cc4)CC2)CC3)no1 (stereo not given) | inactive | – |
| FC(F)(F)C(F)(F)C(F)(F)C(F)(F)C(F)(F)C(F)(F)CCI | inactive | – |
| CC1=C(/C=C/C(C)=C/C=C/C(C)=C/CO)C(C)(C)CCC1 | inactive | – |
| C1CCC(SSC2CCCCC2)CC1 | inactive | – |
| Cc1cccc(C)c1O | inactive | – |
| OC[C@@H](O)[C@@H](O)[C@H](O)[C@H](O)CO | inactive | – |
| CNCc1cc(F)ccc1Oc1ccc(Cl)c(Cl)c1 | – | 30 µM (active) |
| Cc1ccc2ncccc2c1 | inactive | – |
| CN1CCCC1=O | inactive | – |
| COc1ccc(C)cc1N | inactive | – |
| C=CCOC(=O)c1ccccc1C(=O)OCC=C | inactive | – |
| CCCCCCCC=O | inactive | – |
